# Measured values as given in PubChem BioAssay AID1159580 (chemical genetic matrix, 2015).
# In all, about 5,500 compounds went through this assay and about 2,000 (36%) were called active. Inconclusive results (about 18%) are left out. The list shows a part of the results. Unmarked numbers belong to inactive results. No stated cut-off is given here; in the data, active means normalized growth mostly below about 0.91 (no sharp cut-off); inconclusive means no clear call, values can overlap the other calls; inactive means mostly above about 0.92.
# Assay: chemical genetic growth profiling, strain panel (AID 1159580);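 further: tested at 20 µM; growth read once vehicle control cultures reached saturation at 30 °C; 1 = growth at the plate median or of vehicle wells; lower values mean less growth of the strain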
# Settings: S. cerevisiae deletion strains, growth OD
smiles,measurement,setting,value
Cc1ccc(Nc2ccnc3cc(Cl)ccc23)cc1F,normalized growth,"locus YAR019C, strain CDC15, active compounds read low",0.997
same,normalized growth,"locus YBL105C, strain PKC1, active compounds read low",0.993
same,normalized growth,"locus YBR135W, strain CKS1, active compounds read low",0.995
same,normalized growth,"locus YBR136W, strain MEC1, active compounds read low",0.995
same,normalized growth,"locus YBR160W, strain CDC28, active compounds read low",0.988
same,normalized growth,"locus YDL017W, strain CDC7, active compounds read low",1
same,normalized growth,"locus YDL028C, strain MPS1, active compounds read low",0.991
same,normalized growth,"locus YDL101C, strain DUN1, active compounds read low",0.992
same,normalized growth,"locus YDL108W, strain KIN28, active compounds read low",0.995
same,normalized growth,"locus YDL132W, strain cdc53, active compounds read low",0.987
same,normalized growth,"locus YDL214C, strain PRR2, active compounds read low",0.942
same,normalized growth,"locus YDR052C, strain DBF4, active compounds read low",0.991
same,normalized growth,"locus YDR054C, strain cdc34, active compounds read low",0.985
same,normalized growth,"locus YDR226W, strain ADK1, active compounds read low",0.997
same,normalized growth,"locus YDR477W, strain SNF1, active compounds read low",0.946
same,normalized growth,"locus YER123W, strain YCK3, active compounds read low",0.918
same,normalized growth,"locus YER133W, strain GLC7, active compounds read low",0.96
same,normalized growth,"locus YFL009W, strain cdc4, active compounds read low",0.983
same,normalized growth,"locus YFL029C, strain CAK1, active compounds read low",0.986
same,normalized growth,"locus YFR003C, strain YPI1, active compounds read low",0.996
same,normalized growth,"locus YFR019W, strain FAB1, active compounds read low",0.943
same,normalized growth,"locus YFR028C, strain CDC14, active compounds read low",0.989
same,normalized growth,"locus YGR040W, strain KSS1, active compounds read low",0.945
same,normalized growth,"locus YGR052W, strain FMP48, active compounds read low",1.06
same,normalized growth,"locus YGR092W, strain DBF2, active compounds read low",0.973
same,normalized growth,"locus YHR030C, strain SLT2, active compounds read low",0.826 (active)
same,normalized growth,"locus YHR079C, strain IRE1, active compounds read low",0.96
same,normalized growth,"locus YHR082C, strain KSP1, active compounds read low",1
same,normalized growth,"locus YHR205W, strain SCH9, active compounds read low",0.915
same,normalized growth,"locus YIL147C, strain SLN1, active compounds read low",0.992
same,normalized growth,"locus YJL095W, strain BCK1, active compounds read low",0.905
same,normalized growth,"locus YJL128C, strain PBS2, active compounds read low",0.935
same,normalized growth,"locus YJL157C, strain FAR1, active compounds read low",0.965
same,normalized growth,"locus YJR016C, strain ILV3, active compounds read low",0.998
same,normalized growth,"locus YJR066W, strain TOR1 (second series), active compounds read low",0.946
same,normalized growth,"locus YJR066W, strain TOR1, active compounds read low",0.967
same,normalized growth,"locus YKL048C, strain ELM1, active compounds read low",0.943
same,normalized growth,"locus YKL067W, strain YNK1, active compounds read low",0.937
same,normalized growth,"locus YKL101W, strain HSL1, active compounds read low",0.951
same,normalized growth,"locus YKL193C, strain SDS22, active compounds read low",0.997
same,normalized growth,"locus YKL203C, strain TOR2, active compounds read low",0.977
same,normalized growth,"locus YLR113W, strain HOG1, active compounds read low",0.924
same,normalized growth,"locus YLR133W, strain CKI1, active compounds read low",0.94
same,normalized growth,"locus YLR403W, strain SFP1, active compounds read low",0.951
same,normalized growth,"locus YML070W, strain DAK1, active compounds read low",0.947
same,normalized growth,"locus YMR001C, strain CDC5, active compounds read low",0.995
same,normalized growth,"locus YMR205C, strain PFK2 (second series), active compounds read low",0.956
same,normalized growth,"locus YMR277W, strain FCP1, active compounds read low",0.995
same,normalized growth,"locus YNL006W, strain LST8, active compounds read low",1.01
same,normalized growth,"locus YNL020C, strain ARK1, active compounds read low",0.943
same,normalized growth,"locus YNL161W, strain CBK1, active compounds read low",1
same,normalized growth,"locus YNL183C, strain NPR1, active compounds read low",0.936
same,normalized growth,"locus YNL207W, strain RIO2, active compounds read low",0.997
same,normalized growth,"locus YNL222W, strain SSU72, active compounds read low",1
same,normalized growth,"locus YNL307C, strain MCK1 (second series), active compounds read low",0.918
same,normalized growth,"locus YOL078W, strain AVO1, active compounds read low",0.997
same,normalized growth,"locus YOL136C, strain PFK27, active compounds read low",0.934
same,normalized growth,"locus YOR061W, strain CKA2, active compounds read low",0.978
same,normalized growth,"locus YOR119C, strain RIO1, active compounds read low",1.04
same,normalized growth,"locus YOR231W, strain MKK1, active compounds read low",0.972
same,normalized growth,"locus YOR329C, strain SCD5, active compounds read low",0.996
same,normalized growth,"locus YPL031C, strain PHO85, active compounds read low",0.947
same,normalized growth,"locus YPL153C, strain RAD53, active compounds read low",0.938
same,normalized growth,"locus YPL204W, strain HRR25, active compounds read low",0.927
same,normalized growth,"locus YPL209C, strain IPL1, active compounds read low",0.998
same,normalized growth,"locus YPL256C, strain CLN2, active compounds read low",0.92
same,normalized growth,"locus YPR025C, strain CCL1, active compounds read low",0.99
same,normalized growth,"locus YPR106W, strain ISR1, active compounds read low",0.994
same,normalized growth,"locus YPR111W, strain DBF20, active compounds read low",0.976
same,normalized growth,"strain NNK1, active compounds read low",0.981
same,normalized growth,"strain TSCII, active compounds read low",0.99
